In ChEMBL document CHEMBL3433997, “St. Jude Leishmania screening dataset” (2016):

Tests used:
Type in all cases: functional
[1] = biological target: Solute carrier family 2, facilitated glucose transporter member 1 (Homo sapiens) (UniProt P11166); assay: ST_JUDE_LEISH: Cytotoxicity at 2uM final concentration against transgenic Leishmania Mexicana promastigotes LmGLUT1 that are glucose transport deficient and complemented with the human glucose transporter GLUT1. Activity is measured by DNA content using SYBR green in vitro
[2] = biological target: Hexose transporter 1 (Plasmodium falciparum) (UniProt O97467); assay: ST_JUDE_LEISH: Cytotoxicity at 2uM final concentration against transgenic Leishmania Mexicana promastigotes LmPfHT that are glucose transport deficient and complemented with the Plasmodium falciparum hexose transporter. Activity is measured by DNA content using SYBR green in vitro
[3] = biological target: Glucose transporter (Leishmania mexicana) (UniProt O61059); assay: ST_JUDE_LEISH: Cytotoxicity at 2uM final concentration against transgenic Leishmania Mexicana promastigotes LmGT2 that are glucose transport deficient and complemented with the L. Mexicana glucose transporter 2. Activity is measured by DNA content using SYBR green in vitro

Chain of Solute carrier family 2, facilitated glucose transporter member 1 (Homo sapiens) (P11166 whole entry): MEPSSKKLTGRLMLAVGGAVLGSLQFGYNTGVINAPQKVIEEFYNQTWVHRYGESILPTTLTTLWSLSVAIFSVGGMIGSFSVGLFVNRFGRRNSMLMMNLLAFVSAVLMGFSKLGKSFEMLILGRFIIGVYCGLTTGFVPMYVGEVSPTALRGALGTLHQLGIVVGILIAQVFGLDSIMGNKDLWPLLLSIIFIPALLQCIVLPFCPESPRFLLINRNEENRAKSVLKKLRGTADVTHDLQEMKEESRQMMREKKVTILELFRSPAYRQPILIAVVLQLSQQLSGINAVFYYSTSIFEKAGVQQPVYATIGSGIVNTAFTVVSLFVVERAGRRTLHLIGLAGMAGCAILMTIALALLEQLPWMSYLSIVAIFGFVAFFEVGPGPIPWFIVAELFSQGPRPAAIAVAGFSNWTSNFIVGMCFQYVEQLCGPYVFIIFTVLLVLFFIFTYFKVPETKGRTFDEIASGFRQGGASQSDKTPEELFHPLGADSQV

Row | Compound | inhibition [1] | inhibition [2] | inhibition [3]
1 | O=C(Nc1cccc(-c2nc3ccccc3s2)c1)c1ccccc1[N+](=O)[O-] | 0.94% | -0.02% | -0.15%
2 | CCC(C)NS(=O)(=O)c1ccc2nc(Nc3ccc(C)cc3)n([C@H](C)C(C)(C)C)c2c1 (stereo partly specified) | 2.68% | 0.25% | -0.82%
3 | Nc1cc(-c2ccc(Br)cc2O)nc2ccccc12 | 1.51% | 0.65% | 2.06%
4 | Cc1cc(F)ccc1N(c1nc(-c2cc(Cl)ccc2Cl)cs1)C1CCNC1 (stereo unspecified) | 8.82% | 7.41% | 4.16%
5 | CCCN(CCC)CCCOc1ccc(C(=O)c2c(-c3ccc(OCCCN(CCC)CCC)cc3)oc3ccc(Cl)cc23)cc1 | 70.8% | 49.3% | 31.1%
6 | Cc1ccnc2nc(C(=O)Nc3cc(C(F)(F)F)ccc3N3CCCCC3)nn12 | 1.48% | 2.09% | 1.77%
7 | CN1CCN(CCCN(Cc2cccc(-c3cccc(CNCCc4ccccc4)c3)c2)C(=O)Nc2ccccc2)CC1 | 8.85% | 9.55% | 7.52%
8 | CC(=O)c1ccc2cc(C(=O)NC3CCC(CCN4CCc5ccc(-c6noc(C)n6)cc5CC4)CC3)[nH]c2c1 (stereo unspecified) | -0.19% | -0.01% | -2.09%
9 | CCN(CC)CCCNCc1ccc(-c2ccc(C(F)(F)F)cc2)cc1 | 5.63% | 2.78% | -0.45%
10 | O=C1COC(c2ccccc2)(c2ccccc2)CN1CC1CCN(Cc2ccc(O)cc2Cl)C1 (stereo unspecified) | 3.1% | 1.71% | 2.56%
11 | CCOC(=O)c1cc(C(=O)NCCCCN2CCC(c3ccc4c(c3OC)CCCC4)CC2)ccc1-c1ccc(C(F)(F)F)cc1 | -2.37% | 4.37% | 1.36%
12 | Fc1ccc2[nH]ccc(=NN=CC=Cc3ccccc3)c2c1 | 1.52% | 3% | -2.56%
13 | Nc1cccc(C=CC(=O)N=c2cc[nH]c3ccccc23)c1 | -0.24% | 0.74% | -2.1%
14 | O=C(Nc1ccc(Cn2nc(Cl)c(N3CCCNCC3)cc2=O)cc1)c1ccc(-c2ccccc2)cc1 | 7.36% | 5.68% | 4.52%
15 | Fc1ccc(C2N=C(SCCSC3=NC(c4ccc(F)cc4)C(c4ccc(F)cc4)N3)NC2c2ccc(F)cc2)cc1 (stereo unspecified) | 1.34% | 3.1% | 3.33%
16 | O=C(NC1CCN(Cc2ccccc2)CC1)c1cccc(-c2cc3cc(Cl)c(Cl)cc3[nH]2)c1 | 2.36% | -1.61% | -0.91%
17 | O=C(Nc1ccc(OC2CCN(Cc3ccco3)CC2)c(Cl)c1)c1ccc2ncccc2c1 | 4.38% | 2.97% | 2.34%
18 | CC(C)CNCc1ccc(-c2ccc(CNC3CCN(Cc4ccccc4)CC3)cc2)cc1 | 0.98% | 4.82% | 5.31%
19 | FC(F)(F)c1cccnc1N1CCC(Nc2nc3cc(Cl)ccc3[nH]2)CC1 | 5.58% | 1.96% | 3.47%

Row | Compound | inhibition [1] | inhibition [2] | inhibition [3]
20 | CC(Cc1ccc(NC(=O)c2ccc(CNCc3ccccc3)cc2)cc1)N(CCc1cccc(Cl)c1)C(=O)OC(C)(C)C (stereo unspecified) | 6.08% | 4.74% | 3.04%
21 | O=C1OC2(CN1CC1CCN(Cc3ccc(-n4ccnc4)cc3)C1)c1ccccc1-c1ccccc12 (stereo unspecified) | 4.6% | 5.24% | 2.86%
22 | CC(C)(C)OC(=O)n1cc(C2CCN(CCCC34CCCc5cccc(c53)NC4=O)CC2)c2ccncc21 (stereo unspecified) | -0.89% | -0.01% | 9.45%
23 | CN1CCN(CCCN(Cc2csc(-c3ccc(CNCc4ccccc4)cc3)n2)S(=O)(=O)c2ccc(F)cc2)CC1 | 14.9% | 17.1% | 10.1%
24 | CC(C)Sc1ccc(Cl)cc1CON1C(=N)N=C(N)NC1(C)C | 2.72% | 2.18% | 0.87%
25 | COc1cccc(C(C)(C)NC[C@@H](O)[C@H](Cc2ccccc2)NC(=O)c2cc(C3CCCC3)cc(N3CCCCS3(=O)=O)c2F)c1 | 0.16% | 2.15% | 1.09%
26 | O=C(c1ccc(Cl)cc1Cl)N1CCCC(C(F)(F)F)C1 (stereo unspecified) | 8.69% | 11.4% | 10.3%
27 | Cc1[nH]c(C)c(-c2ccc(Oc3cccc(Cl)c3)cc2)c(=O)c1Cl | 9.05% | 7.78% | 4.29%
28 | COc1cc2nc(N(C)C)nc(Nc3ccc(OCc4ccccc4)cc3)c2cc1OC | 0.24% | 1.34% | -0.07%
29 | CC(=NNC(S)=NCc1ccco1)c1ccccn1 | 1.7% | 1.81% | 1.16%
30 | CCN(CC)CCCC(C)Nc1c(-c2ccc(OC)cc2)cnc2ccccc12 (stereo unspecified) | 2.85% | 3.79% | 0.36%
31 | CCNCc1ccc(-c2cc3ncnc(Nc4ccc(OCc5cccc(F)c5)c(Cl)c4)c3s2)[nH]1 | -0.88% | -3.14% | 3.41%
32 | C=CCn1c(Cc2ccccc2)nnc1Sc1ccc(C#N)c([N+](=O)[O-])c1 | 3.36% | 3.11% | 2.02%
33 | Nc1ncc(OC2CCCCC2)c(N)n1 | -1.08% | 0.87% | -1.09%
34 | COc1ccc2nccc(N3CCN(CCNCc4ccc5c(n4)NC(=O)CO5)CC3)c2c1 | 8.8% | 8.24% | 8.99%
35 | CCNC(=O)Nc1ccc(N(C)c2ccnc(Nc3ccc(CS(C)(=O)=O)cc3)n2)cc1 | 13.5% | 12.2% | 9.58%
36 | CCCCCCCCN1CCN(CCCCCCNc2c3ccccc3nc3ccccc23)CC1 | 55.5% | 28.6% | 61.1%
37 | CCCCn1c(SC(C)C)nc2c(c1=O)C1(CCCCC1)Cc1ccccc1-2 | 4.14% | 4.8% | 3.66%
